A selection: hits, their analogues and other compounds. The true share with any hit is near 3.6%.
WT yeast gro inh: growth inhibition of WT yeast, mitochondrial fusion screen; inhibition, % at 10 µM; AID 1362; mitochondrial fusion phenotypic screen, WT strain; hit rate 2.1% among 190,000; in the data active = inhibition above about 58%; tested in S. cerevisiae
bCat KO growth: beta-catenin-lacking colon tumor cell growth suppression | hit rate 1.5% among 140,000 | viability, % at 10 µM | HCT116 beta-catenin knockout viability, CellTiter-Glo, 60 h; active compounds read low;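 active = viability at or under a set limit, the compound median less 4 SD, cut at about 6% in these data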;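 note: 0% = Hyamine 1622 control at 20 µM and 100% = untreated cell control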
HCT116 PTEN-null: growth suppressors of cells with PTEN tumor suppressor deletion; HCT116 PTEN-null viability, CellTiter-Glo, 60 h; active compounds read low; viability, % at 10 µM; hit rate 1.2% among 140,000; AID 827;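 active = viability at or below a set limit, 4 SD under the median of all tested compounds, cut at about 3.7% in these data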;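 note: PTEN knockout HCT116 line with beta catenin targeted HCT116 as companion control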
DAT uptake mod: changed human dopamine transporter uptake under cocaine IC80; B-score at 10 µM; Q01959; AID 449768; LLC-PK1 hDAT cells, [14C]-dopamine uptake with cocaine IC80; actives deviate in either direction; hit rate 1.3% among 110,000;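 active = Z score or B-score, a plate-position-corrected score, falls beyond the plate's 99.7% confidence bounds, in either direction; inactive = both scores lie inside the 99.7% bounds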;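 note: scored against the spread of the other compound wells on the same plate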
Target sequence (Q01959 whole entry, looked up): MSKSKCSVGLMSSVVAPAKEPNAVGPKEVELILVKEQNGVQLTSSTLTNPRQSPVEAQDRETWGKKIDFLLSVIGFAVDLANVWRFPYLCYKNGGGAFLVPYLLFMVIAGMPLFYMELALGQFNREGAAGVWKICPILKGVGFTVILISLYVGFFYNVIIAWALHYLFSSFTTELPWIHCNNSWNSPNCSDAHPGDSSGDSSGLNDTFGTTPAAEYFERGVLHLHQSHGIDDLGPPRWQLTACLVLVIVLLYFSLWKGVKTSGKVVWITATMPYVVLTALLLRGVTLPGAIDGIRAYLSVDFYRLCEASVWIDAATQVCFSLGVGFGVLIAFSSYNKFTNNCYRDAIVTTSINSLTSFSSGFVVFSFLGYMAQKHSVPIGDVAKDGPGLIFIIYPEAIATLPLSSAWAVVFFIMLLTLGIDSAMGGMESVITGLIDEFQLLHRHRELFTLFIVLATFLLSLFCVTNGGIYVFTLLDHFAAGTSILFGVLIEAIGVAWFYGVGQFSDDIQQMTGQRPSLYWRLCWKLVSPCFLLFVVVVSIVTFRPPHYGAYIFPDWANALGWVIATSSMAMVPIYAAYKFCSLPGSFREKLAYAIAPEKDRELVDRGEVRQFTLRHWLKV
Numbers without * were called inactive; · = not tested or not shown.

SMILES	WT yeast gro inh	bCat KO growth	HCT116 PTEN-null	DAT uptake mod
S=C(Nc1ccccn1)c1ccccn1	35	1.9*	1.8*	2.4*
Cc1ccc(NC(=S)Nc2cccnc2)c(S(=O)(=O)N2CCCCC2)c1	-7	·	·	·
CCN(CC)S(=O)(=O)c1ccc(N2CCOCC2)c(NC(=O)Cc2cccc3ccccc23)c1	6	88	90	·
COc1ccccc1-c1nnc(NC(=O)c2ccc(S(=O)(=O)N(C)Cc3ccccc3)cc2)o1	-18	22	18	-8.6*
Cc1nc(N2CCc3ccccc3C2)[nH]c(=O)c1Cc1ccccc1	1	·	·	·
CSc1ccccc1NC(=O)c1ccccc1N(Cc1ccccc1)S(C)(=O)=O	10	88	88	-0.019
CCN1CCN(c2cc(C)c3cc(NC(=S)N(CC)CC)ccc3n2)CC1	8	·	·	·
COc1ccc(C)cc1NC(=O)CNC(=O)Cn1ccc2ccccc2c1=O	-4	97	105	-9*
O=C(OCn1ncc(Cl)c(Cl)c1=O)c1ccc(C(F)(F)F)cc1	7	3.4*	4	-1.5
CC12CCC(C(=O)N(Cc3ccccc3)Cc3ccccc3)(OC1=O)C2(C)C (centres undefined)	79*	55	48	-1.3
Cc1ccccc1Oc1nc2c(C)cccn2c(=O)c1/C=C(\C#N)C(=O)Nc1c(C)n(C)n(-c2ccccc2)c1=O	-1	81	86	·
COC(=O)c1cccc(NC(=S)Nc2cccc(Cl)c2C)c1	11	96	86	·
CC(=O)N1CCN(c2ccc(NC(=O)c3ccc4c(c3)OCCO4)cc2Cl)CC1	3	·	·	·
Cc1ccccc1CSCCNC(=O)c1ccccc1	7	93	96	·
N#CCC(=O)Nc1ccc(C(=O)OCC(=O)Nc2ccccc2-c2ccccc2)cc1	-11	·	·	·
CCN(CC)S(=O)(=O)c1cc(C(=O)Nc2cc(Cl)ccc2N2CCN(C)CC2)ccc1Cl	65*	0.6*	0.5*	2.9*
Cc1cc(Nc2cccc([N+](=O)[O-])c2)c2ccccc2n1	-2	·	·	·
COc1ccc(-c2[nH]c(-c3ccc4c(c3)OCO4)nc2-c2ccccc2)cc1	71*	1.3*	1.4*	-1.7
Cc1cc(Cl)c2ccccc2n1	-24	88	88	·
Fc1ccc2c(c1)/C(=N/Nc1ccccn1)CCS2	68*	·	·	·
Cc1cccc(NC(=S)N=Nc2c(O)n(CN3CCOCC3)c3ccccc23)c1C	69*	22	14	·
Fc1ccc(C(c2ccc(F)cc2)N2CCN(C/C=C/c3ccccc3)CC2)cc1	82*	7	11	-0.53
O=C1CSC(c2ccc(F)cc2)N1c1nc2ccccc2s1 (centres undefined)	75*	78	78	·
O=C(CCn1c(=O)c2ccccc2n(CC(=O)NCCC2=CCCCC2)c1=O)NCc1ccco1	-35	95	94	-0.27
O=C1NCCCC2c3c(cc(Br)c(O)c3Br)OC12N1CCOCC1 (centres undefined)	-5	101	99	1.4
SMILES	WT yeast gro inh	bCat KO growth	HCT116 PTEN-null	DAT uptake mod
CC(=Nc1ccccc1)c1sc2ccccc2c1O	21	74	78	2.3*
CCC(C)c1ccc2oc(-c3ccc(NC(=O)Cn4cnc5c(=O)n(C)c(=O)n(C)c54)cc3)nc2c1 (centres undefined)	-3	1.6*	1.5*	0.3
CCc1ccc(C(=O)Nc2ccc(OC)c(S(=O)(=O)N3CCOCC3)c2)cc1	-12	·	·	·
CC(=O)N1CCC(=O)Nc2ccc([N+](=O)[O-])cc21	-9	·	·	·
CN1C(=S)SC(N(O)C(=O)Nc2ccc(Cl)c(Cl)c2)C1(C)C (centres undefined)	48	50	50	·
O=[N+]([O-])c1ccc(Sc2nccn2Cc2ccccc2)c([N+](=O)[O-])c1	-20	4.8*	5	-2.4
N=c1c(C(=O)NCc2ccco2)cc2c(=O)n3ccccc3nc2n1CCc1ccccc1	3	24	16	4.1*
O=c1c2ccccc2[nH]c(=S)n1CCC1=CCCCC1	-9	75	79	·
Cc1ccccc1Cc1c(C)nc2nc(SCC(=O)NCc3ccco3)nn2c1C	5	86	78	-7.9*
CC(C)(C)CC(=O)Nc1nn[nH]n1	15	91	101	·
CCCn1c(CC)nc([N+](=O)[O-])c1S(=O)(=O)c1ccccc1	-1	1.4*	1.2*	0.73
CCOC(=O)CSc1nnc2n(Cc3ccccc3)c(=O)c3c4c(sc3n12)CCC4	-6	95	99	-1.5*
Cc1ccc(N=Nc2ccc(O)c3ncccc23)cc1C	-1	·	·	·
CCCCC1C(=O)CC[C@H]2[C@@H]1CC(=O)[C@@H]2C/C=C\CCCC(=O)O (some centres undefined)	-8	76	82	-0.31
CSc1ccc(/C=N/NC(=O)CNc2cccc3ccccc23)cc1	12	93	92	·
Cc1cccc2sc(NNC(=O)c3cc(-c4cccs4)nc4ccccc34)nc12	59*	2.3*	6	·
